In all, about 39,000 sequences were measured (“fluorescence intensity (a.u.)”: median about 4,300, highest 2% from about 39,000 on). The list comes from a sample in which the highest values are over-represented; it also holds similar and randomly drawn sequences.
molecular target: T1, OsSMF1 (Oryza sativa, UniProt Q6ZLB0 1-436); experiment: protein-binding microarray (RPBM); PBS, 2% BSA, 51.3 ng/ul salmon testes DNA, 50 uM zinc acetate, 200 nM TF, 25 C, 1 h; high values mean tight binding; settings: protein: recombinant; tags: N-terminal polyhistidine and DsRed monomer fusion (pET32a); chain copies: 2; label: CyDye5-dUTP incorporated in the synthesized complementary strand; 3' TTTTT single-stranded linker to array surface; dsDNA, one strand shown
T1 sequence: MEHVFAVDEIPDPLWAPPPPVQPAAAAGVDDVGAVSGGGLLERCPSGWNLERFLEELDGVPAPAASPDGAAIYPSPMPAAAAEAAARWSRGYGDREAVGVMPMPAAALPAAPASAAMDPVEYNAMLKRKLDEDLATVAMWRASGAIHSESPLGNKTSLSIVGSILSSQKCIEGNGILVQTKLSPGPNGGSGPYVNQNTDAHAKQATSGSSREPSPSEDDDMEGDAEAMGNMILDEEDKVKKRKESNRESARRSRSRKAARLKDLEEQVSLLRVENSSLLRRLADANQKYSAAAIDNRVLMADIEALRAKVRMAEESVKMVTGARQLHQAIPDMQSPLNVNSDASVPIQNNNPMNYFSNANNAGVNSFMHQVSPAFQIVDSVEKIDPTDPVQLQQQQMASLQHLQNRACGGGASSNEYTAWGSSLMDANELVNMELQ
Procedure, shortened: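 Polyhistidine-tagged DsRed fusions of transcription factors, joined at the N-terminus, were expressed in E. coli BL21-CodonPlus and isolated on Ni–NTA. They were incubated at 200 nM for 1 h at 25 °C on a custom Agilent array, double-stranded and BSA-blocked, in PBS with 2% BSA, salmon testes DNA and 50 µM zinc acetate. The binding signal is per-feature fluorescence intensity (arbitrary units) read on an Axon 4000B scanner after washing.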

Sequence | binding signal
TTTCACCCGGGACTAAAGATCGCTATCTTTAGTCCCGGATCGGAGTCACCTAGTGCAG | 52600 fluorescence intensity (a.u.)
TCCATGCTGGTTTTAGTCCTACGTGACAATACAGTCAGCACGGAGTCACCTAGTGCAG | 5640 fluorescence intensity (a.u.)
TTAACCCCGTCACGTCACCTCTCTCTCTCTCTACCGTCTCCGGAGTCACCTAGTGCAG | 9720 fluorescence intensity (a.u.)
GGAAAGGCGCCACGTAATAAATAGAAACAGACTCAGCACTCGGAGTCACCTAGTGCAG | 6760 fluorescence intensity (a.u.)
CGTACGGATATGCCCACGTGGCGAAGTCCCACGACGCCACCGGAGTCACCTAGTGCAG | 9930 fluorescence intensity (a.u.)
ACATCTAAAAGTAACTTGAGTTTTCTAAGCAACACATAAGCGGAGTCACCTAGTGCAG | 24700 fluorescence intensity (a.u.)
GAGGAGGAGGAGGCTGATGTGGCAGCCTGACATGTGGGGCCGGAGTCACCTAGTGCAG | 7020 fluorescence intensity (a.u.)
CCTTGCCGCCGGCCAATTTATTGACTCACCGAGAAGTTTGCGGAGTCACCTAGTGCAG | 5600 fluorescence intensity (a.u.)
TAAAAGCCAAGCACCATCTCGAAGTCTTCTTCCTCCTCCACGGAGTCACCTAGTGCAG | 12500 fluorescence intensity (a.u.)
AGGACGAGACCCCATCCAACCACCCCAGCCACGTCAGCAACGGAGTCACCTAGTGCAG | 34000 fluorescence intensity (a.u.)
TCCGGAGAGTTGACGCAGCGTCAACCGGGTCCGTCGTTCTCGGAGTCACCTAGTGCAG | 3800 fluorescence intensity (a.u.)
CTTTTCCCCGACTAAACACACCCATACTGTCAAAAGGTAACGGAGTCACCTAGTGCAG | 26800 fluorescence intensity (a.u.)
CTTTTGCTCACATGGCGTGCCACCGTGGCGTGCCCGCATGCGGAGTCACCTAGTGCAG | 16200 fluorescence intensity (a.u.)
AATAGGAAATAAACATTACTGAGAAAAGGGCTCATGTTGGCGGAGTCACCTAGTGCAG | 29300 fluorescence intensity (a.u.)
ATCAGCAACAATCAGGCTCCTGTGCGGTAAGTCCAACATTCGGAGTCACCTAGTGCAG | 6700 fluorescence intensity (a.u.)
GGCTAGCCAGCGACCGACCGGCGGCCACCGTGGCGGGATTCGGAGTCACCTAGTGCAG | 4850 fluorescence intensity (a.u.)
CGTATATGTATATATACATACTTTATACACATATATATACCGGAGTCACCTAGTGCAG | 3360 fluorescence intensity (a.u.)
GCAACGGAAGAGATGAGGAGATGACTCGGATGAGCGGAAGCGGAGTCACCTAGTGCAG | 3180 fluorescence intensity (a.u.)
GAATCAGTAAATAAAGCGCTAGGTTTAATGATGTCATGGACGGAGTCACCTAGTGCAG | 6840 fluorescence intensity (a.u.)
CGACGCGGCGGCGAAAAGTCGGCGAACTGCGGCGAGGTGGCGGAGTCACCTAGTGCAG | 30100 fluorescence intensity (a.u.)
CAACACGCTCGATATCATCTAGTTAAACTAACCTAGTGTGCGGAGTCACCTAGTGCAG | 42700 fluorescence intensity (a.u.)
TCAGAATGCGTGTGATGTAAAAGTTCGAGAAGACTTTGTTCGGAGTCACCTAGTGCAG | 3210 fluorescence intensity (a.u.)
ATGTCTCGTTATCTCCTAAACATGTCATTACACTGGAAACCGGAGTCACCTAGTGCAG | 3240 fluorescence intensity (a.u.)

Sequence | binding signal
ACCAAAGTTGGTACAAGTGTATAATCAGAATGGGAGAGCGCGGAGTCACCTAGTGCAG | 21600 fluorescence intensity (a.u.)
GAGGACATGCATGTGCAAGGGGAGCAGGTGGGGTAAAATGCGGAGTCACCTAGTGCAG | 45500 fluorescence intensity (a.u.)
CCGCGCTCACCTGCCGGGCGTGGCGCGCCGCGGTGGCCTCCGGAGTCACCTAGTGCAG | 3140 fluorescence intensity (a.u.)
GTCCTCATCCTAGGTAAAATAACCACGTCATCTCACAGGTCGGAGTCACCTAGTGCAG | 20700 fluorescence intensity (a.u.)
GAGTTGAGTTTAGACTTTCTAGAGTGGTATATGTATGTTTCGGAGTCACCTAGTGCAG | 40900 fluorescence intensity (a.u.)
ACCTCTGGTAGCAGCAGCAGCTCGCACGCAGCTCATCGTGCGGAGTCACCTAGTGCAG | 40700 fluorescence intensity (a.u.)
TCTTCCCGCTCGCCACGTCAGCGCCATGTGAGCAAAACTACGGAGTCACCTAGTGCAG | 15500 fluorescence intensity (a.u.)
TAAGTGGACCTATAGGTGCACACGTGGGGAGAGGGGCGTGCGGAGTCACCTAGTGCAG | 5690 fluorescence intensity (a.u.)
ATACTTCCATTTGTGCCATACATTTTGTCATTTCGACCTGCGGAGTCACCTAGTGCAG | 3330 fluorescence intensity (a.u.)
GGAAGGAGACTGCTTGGTCACTAATTTAATCTGCTACTACCGGAGTCACCTAGTGCAG | 3140 fluorescence intensity (a.u.)
CGGCATTATATACTAAAGAAAATGGAGGGAGTAGGAATCACGGAGTCACCTAGTGCAG | 28700 fluorescence intensity (a.u.)
GCTTCCCGCACGACACCTGTCCACACAAATCTTAGAGCAACGGAGTCACCTAGTGCAG | 41400 fluorescence intensity (a.u.)
TACAGCGTCATTGCAAGAATGGTGACGGGGTTTGAGGTTGCGGAGTCACCTAGTGCAG | 6110 fluorescence intensity (a.u.)
AATCAATACAAAGTCTGAAAGCCATTATGGTGGCAGTAATCGGAGTCACCTAGTGCAG | 61300 fluorescence intensity (a.u.)
AATATTCTCTGTCTCGGTGTGGTGTCTCTCCTCTGACGGCCGGAGTCACCTAGTGCAG | 4810 fluorescence intensity (a.u.)
TGGGTTGAATATGAGCTTGAATATTGGTGGAGTGATACATCGGAGTCACCTAGTGCAG | 3240 fluorescence intensity (a.u.)
CTCTCTCCTCGTCTTCCTCGCGCTGACTCTTCTCCTCCTCCGGAGTCACCTAGTGCAG | 3180 fluorescence intensity (a.u.)
CTATATTTTACTATAAGCTTAATCAAACTTCAAAATATTTCGGAGTCACCTAGTGCAG | 14400 fluorescence intensity (a.u.)
ACGCCGCTAGTTCTTTTCTCCAGAGCAATCTGGTCAGTTCCGGAGTCACCTAGTGCAG | 59900 fluorescence intensity (a.u.)
CCTCCTCGCTGCCCAGCCACCGCCGCCCTCCCGTCCCGCGCGGAGTCACCTAGTGCAG | 3490 fluorescence intensity (a.u.)
CTCTCTCTCGGCTTCCACTCCCGTCTCCTCGTCTCCTCGCCGGAGTCACCTAGTGCAG | 4090 fluorescence intensity (a.u.)
CCCACCACACACCCGGCCCCACATGTCATCCACCCATCCACGGAGTCACCTAGTGCAG | 4500 fluorescence intensity (a.u.)

From article PMC7819943, “Rice protein-binding microarrays: a tool to detect cis-acting elements near promoter regions in rice”
